{
  "source": "PubChem BioAssay (EPA / NIEHS)",
  "key": {"[1]": {"biological_target": "Estrogen receptor (Homo sapiens) + Estrogen receptor beta (Homo sapiens) (UniProt P03372+Q92731)", "sequence (P03372 whole entry, looked up, the tested form may be a part)": "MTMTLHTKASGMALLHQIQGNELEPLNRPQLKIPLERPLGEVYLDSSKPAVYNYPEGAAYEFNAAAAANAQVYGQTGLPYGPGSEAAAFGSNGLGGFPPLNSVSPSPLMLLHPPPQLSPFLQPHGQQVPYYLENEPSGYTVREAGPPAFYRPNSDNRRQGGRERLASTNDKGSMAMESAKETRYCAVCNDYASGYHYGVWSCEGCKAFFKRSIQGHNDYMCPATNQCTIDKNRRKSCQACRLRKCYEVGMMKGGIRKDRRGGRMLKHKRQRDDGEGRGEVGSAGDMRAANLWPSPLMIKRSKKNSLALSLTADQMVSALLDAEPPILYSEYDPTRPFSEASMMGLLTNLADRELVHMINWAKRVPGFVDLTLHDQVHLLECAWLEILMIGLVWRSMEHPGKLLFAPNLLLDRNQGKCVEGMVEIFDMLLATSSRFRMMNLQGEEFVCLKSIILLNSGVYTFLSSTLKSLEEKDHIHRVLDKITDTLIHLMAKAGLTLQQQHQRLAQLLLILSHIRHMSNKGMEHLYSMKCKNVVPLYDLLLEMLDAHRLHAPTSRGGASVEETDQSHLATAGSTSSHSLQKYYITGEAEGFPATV", "sequence (Q92731 whole entry, looked up, the tested form may be a part)": "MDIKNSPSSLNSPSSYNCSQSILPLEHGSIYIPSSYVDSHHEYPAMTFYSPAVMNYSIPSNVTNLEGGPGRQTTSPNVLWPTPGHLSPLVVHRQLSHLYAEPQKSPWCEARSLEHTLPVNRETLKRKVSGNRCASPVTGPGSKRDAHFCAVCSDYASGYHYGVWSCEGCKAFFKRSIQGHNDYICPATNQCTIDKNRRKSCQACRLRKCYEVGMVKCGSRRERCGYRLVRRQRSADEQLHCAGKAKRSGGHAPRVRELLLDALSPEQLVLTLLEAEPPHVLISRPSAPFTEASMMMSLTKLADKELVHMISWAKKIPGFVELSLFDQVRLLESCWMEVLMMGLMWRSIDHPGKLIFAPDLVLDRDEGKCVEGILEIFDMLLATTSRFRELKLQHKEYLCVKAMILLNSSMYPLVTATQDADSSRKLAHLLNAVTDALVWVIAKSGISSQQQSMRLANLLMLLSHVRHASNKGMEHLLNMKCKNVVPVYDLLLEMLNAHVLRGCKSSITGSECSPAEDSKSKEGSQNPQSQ", "test": "OT_ER_ERaERb_1440: Odyssey Thera (OT) 24-hour HEK293T Protein-Complementation Assay for Estrogen Receptor-alpha/-beta Homodimer (AID 2283356);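 further: heteromer of ER alpha and ER beta binding domains; hits raise reporter fluorescence and both agonists and antagonists give an increase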", "how_it_was_run": "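24 h exposure; HEK293T PCA cells with ERα/ERβ LBD fragments; signal rise in nuclear or whole-cell fluorescence over vehicle.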"}, "[2]": {"biological_target": "Estrogen receptor beta (Homo sapiens) (UniProt Q92731)", "sequence (Q92731 whole entry, looked up, the tested form may be a part)": "as above", "test": "OT_ER_ERbERb_0480: Odyssey Thera (OT) 8-hour HEK293T Protein-Complementation Assay for Estrogen Receptor-beta/-beta Homodimer (AID 2283357)", "how_it_was_run": "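Cells (HEK293T, stable ER-beta LBD PCA pair) are treated 8 hours, fixed and Draq5-stained; signal is fluorescence intensity increase relative to vehicle, fitted in the gain direction.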"}, "[3]": {"biological_target": "PGR (gene 5241) (UniProt P06401)", "sequence (P06401 whole entry, looked up)": "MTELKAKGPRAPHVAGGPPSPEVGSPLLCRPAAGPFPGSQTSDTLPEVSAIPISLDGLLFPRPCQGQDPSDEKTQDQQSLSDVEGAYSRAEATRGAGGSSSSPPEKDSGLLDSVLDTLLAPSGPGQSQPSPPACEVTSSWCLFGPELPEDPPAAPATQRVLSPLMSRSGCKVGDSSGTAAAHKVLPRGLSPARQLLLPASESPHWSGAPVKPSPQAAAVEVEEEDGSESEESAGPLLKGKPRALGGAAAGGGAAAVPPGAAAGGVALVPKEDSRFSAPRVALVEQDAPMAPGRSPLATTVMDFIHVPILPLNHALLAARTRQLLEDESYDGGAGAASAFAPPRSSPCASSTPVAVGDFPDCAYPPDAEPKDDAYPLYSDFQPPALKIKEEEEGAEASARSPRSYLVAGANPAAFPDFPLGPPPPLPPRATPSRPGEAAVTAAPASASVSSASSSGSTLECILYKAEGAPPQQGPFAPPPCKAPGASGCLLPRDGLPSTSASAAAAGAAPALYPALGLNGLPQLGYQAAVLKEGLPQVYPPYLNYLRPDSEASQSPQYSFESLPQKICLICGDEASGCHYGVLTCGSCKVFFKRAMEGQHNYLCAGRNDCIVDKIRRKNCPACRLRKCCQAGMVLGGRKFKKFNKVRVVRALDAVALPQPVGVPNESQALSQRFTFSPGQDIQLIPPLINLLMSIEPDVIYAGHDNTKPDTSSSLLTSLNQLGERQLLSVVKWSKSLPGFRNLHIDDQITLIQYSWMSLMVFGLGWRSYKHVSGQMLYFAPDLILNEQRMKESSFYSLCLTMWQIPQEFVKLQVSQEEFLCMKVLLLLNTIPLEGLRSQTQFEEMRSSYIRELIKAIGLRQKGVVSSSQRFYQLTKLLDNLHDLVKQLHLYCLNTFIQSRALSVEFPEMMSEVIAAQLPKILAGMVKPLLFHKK", "test": "NVS_NR_hPR: NovaScreen (NVS) Nuclear Receptor Binding Assay for human Progestron Receptor (PR) (AID 2283360);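 further: active means loss of bound radioligand signal versus DMSO baseline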", "how_it_was_run": "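T47D lysate; tritiated or iodinated radioligand; scintillation count at 18 h. DMSO = negative control/baseline. Primary: 25 uM, duplicate. Secondary: concentration series for actives.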"}, "[4]": {"biological_target": "Retinoic acid receptor alpha (Homo sapiens) (UniProt P10276)", "sequence (P10276 whole entry, looked up)": "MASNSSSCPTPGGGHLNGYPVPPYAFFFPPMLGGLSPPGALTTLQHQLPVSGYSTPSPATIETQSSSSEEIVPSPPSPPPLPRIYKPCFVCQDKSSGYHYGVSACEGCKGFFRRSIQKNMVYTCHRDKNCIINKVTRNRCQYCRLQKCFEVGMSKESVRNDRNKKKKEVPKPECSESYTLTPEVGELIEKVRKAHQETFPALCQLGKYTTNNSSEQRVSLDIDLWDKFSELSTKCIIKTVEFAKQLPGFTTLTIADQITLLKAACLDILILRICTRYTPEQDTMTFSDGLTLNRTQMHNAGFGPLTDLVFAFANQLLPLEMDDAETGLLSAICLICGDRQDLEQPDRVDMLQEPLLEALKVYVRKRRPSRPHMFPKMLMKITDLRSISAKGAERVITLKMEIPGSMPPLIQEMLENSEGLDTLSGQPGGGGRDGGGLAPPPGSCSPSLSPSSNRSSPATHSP", "test": "NVS_NR_hRARa_Agonist: NovaScreen (NVS) Nuclear Receptor Binding Assay for human Retinoic Acid Alpha Receptor Agonism (RAR) (AID 2283361)", "how_it_was_run": "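Readout is time-resolved fluorescence resonance energy transfer after a 2 h exposure of cell-free extracted receptor protein. Initial testing used 25 uM in duplicate, with concentration-response follow-up for active chemicals.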"}, "[5]": {"biological_target": "Nuclear receptor subfamily 1 group I member 2 (Homo sapiens) (UniProt O75469)", "sequence (O75469 whole entry, looked up)": "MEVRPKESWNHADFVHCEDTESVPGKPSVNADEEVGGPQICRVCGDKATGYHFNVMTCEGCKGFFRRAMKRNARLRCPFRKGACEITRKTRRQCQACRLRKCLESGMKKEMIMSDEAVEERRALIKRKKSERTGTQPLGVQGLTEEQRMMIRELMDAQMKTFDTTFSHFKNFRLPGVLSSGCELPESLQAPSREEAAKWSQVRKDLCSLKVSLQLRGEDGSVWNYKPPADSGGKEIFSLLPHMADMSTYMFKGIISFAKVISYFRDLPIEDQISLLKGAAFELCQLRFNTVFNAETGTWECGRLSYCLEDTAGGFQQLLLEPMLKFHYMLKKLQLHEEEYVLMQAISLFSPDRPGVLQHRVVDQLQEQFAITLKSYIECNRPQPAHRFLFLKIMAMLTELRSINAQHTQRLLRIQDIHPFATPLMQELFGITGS", "test": "NVS_NR_hPXR: NovaScreen (NVS) Nuclear Receptor Binding Assay for human Pregnane X Receptor (PXR) (AID 2283365);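 further: a drop in FRET signal versus DMSO baseline means the compound binds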", "how_it_was_run": "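Read-out: TR-FRET, human PXR, 2 h post-dosing, cell-free. Loss of signal vs DMSO taken as binding activity; 25 uM primary, concentration series secondary.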"}, "[6]": {"biological_target": "human Peroxisome Proliferator-activated Receptor alpha (PPARa), PPARA (gene 5465) (UniProt Q07869)", "sequence (Q07869 whole entry, looked up)": "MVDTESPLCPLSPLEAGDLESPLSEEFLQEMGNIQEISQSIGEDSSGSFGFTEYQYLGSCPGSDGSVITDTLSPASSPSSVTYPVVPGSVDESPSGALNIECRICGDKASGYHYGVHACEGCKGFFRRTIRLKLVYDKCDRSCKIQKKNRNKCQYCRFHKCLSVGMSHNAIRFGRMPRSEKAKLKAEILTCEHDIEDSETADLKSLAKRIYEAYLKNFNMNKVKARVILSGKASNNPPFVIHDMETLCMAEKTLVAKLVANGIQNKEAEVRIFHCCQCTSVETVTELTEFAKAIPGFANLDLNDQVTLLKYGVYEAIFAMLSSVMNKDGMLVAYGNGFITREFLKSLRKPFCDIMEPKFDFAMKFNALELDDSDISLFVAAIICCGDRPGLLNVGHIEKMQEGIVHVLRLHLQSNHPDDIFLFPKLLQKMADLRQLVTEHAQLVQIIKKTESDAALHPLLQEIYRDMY", "test": "NVS_NR_hPPARa: NovaScreen (NVS) Nuclear Receptor Binding Assay for human Peroxisome Proliferator-activated Receptor alpha (PPARa) (AID 2283359);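 further: activity means loss of TR-FRET signal versus DMSO baseline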", "how_it_was_run": "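Chemicals were first screened in duplicate at 25 uM, and active ones were retested across concentration series. Binding was monitored by TR-FRET one hour after dosing, with decreased signal against DMSO counted as activity.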"}, "[7]": {"biological_target": "human Thyroid Receptor Alpha (TRa), THRA (gene 7067) (UniProt P10827)", "sequence (P10827 whole entry, looked up)": "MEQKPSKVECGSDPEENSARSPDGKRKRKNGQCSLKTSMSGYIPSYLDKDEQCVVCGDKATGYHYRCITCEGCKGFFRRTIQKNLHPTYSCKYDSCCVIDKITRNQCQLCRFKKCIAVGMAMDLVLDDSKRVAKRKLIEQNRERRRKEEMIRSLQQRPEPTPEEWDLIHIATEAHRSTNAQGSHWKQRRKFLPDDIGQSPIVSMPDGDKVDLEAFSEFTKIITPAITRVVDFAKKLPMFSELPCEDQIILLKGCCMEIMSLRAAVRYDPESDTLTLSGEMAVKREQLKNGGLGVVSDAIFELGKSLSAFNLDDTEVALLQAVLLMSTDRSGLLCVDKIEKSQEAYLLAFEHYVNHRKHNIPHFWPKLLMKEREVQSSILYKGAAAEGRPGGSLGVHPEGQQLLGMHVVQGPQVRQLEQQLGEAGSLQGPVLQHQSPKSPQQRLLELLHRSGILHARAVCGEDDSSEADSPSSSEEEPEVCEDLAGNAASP", "test": "NVS_NR_hTRa_Antagonist: NovaScreen (NVS) Nuclear Receptor Binding Assay for human Thyroid Receptor Alpha Antagonism (TRa) (AID 2283362)", "how_it_was_run": "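In this biochemical format, receptor protein is dosed with chemical and read after 1 hour via AlphaLISA. Decreases from the DMSO baseline indicate antagonist activity; screening used 25 uM in duplicate before concentration-response confirmation.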"}, "[8]": {"biological_target": "Retinoic acid receptor alpha (Homo sapiens) (UniProt P10276)", "test": "NVS_NR_hRAR_Antagonist: NovaScreen (NVS) Nuclear Receptor Binding Assay for human Retinoic Acid Alpha Receptor Antagonism (RAR) (AID 2283358)", "how_it_was_run": "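TR-FRET, cell-free, antagonist format; 2 h incubation after dosing; DMSO = baseline; signal loss fitted; 25 uM duplicate primary, then conc. series.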"}},
  "note": "Results filed as inconclusive are left out. The source made the active and inactive calls. How the source made its calls: active means hit-call score of the fitted dose curve at least 0.9, where 1 is the maximum; inconclusive means response in the unintended direction; inactive means score below 0.9.",
  "data": [
    {"smiles": "CCN(CC)C(=O)c1cccc(C)c1", "values": [
      {"measurement": "outcome", "setting": "[1]", "result": "inactive"},
      {"measurement": "outcome", "setting": "[2]", "result": "inactive"}
    ]},
    {"smiles": "CCCCOC(=O)[C@@H](C)Oc1ccc(Oc2ccc(C(F)(F)F)cn2)cc1", "values": [
      {"measurement": "outcome", "setting": "[1]", "result": "inactive"},
      {"measurement": "outcome", "setting": "[2]", "result": "inactive"}
    ]},
    {"smiles": "C[C@]12C[C@H](O)[C@H]3[C@@H](CCC4=CC(=O)CC[C@@]43C)[C@@H]1CC[C@@H]2C(=O)CO", "values": [
      {"measurement": "outcome", "setting": "[1]", "result": "inactive"},
      {"measurement": "outcome", "setting": "[2]", "result": "inactive"},
      {"measurement": "AC50", "setting": "[3]", "result": "0.403 µM (active)"},
      {"measurement": "outcome", "setting": "[4]", "result": "inactive"},
      {"measurement": "outcome", "setting": "[5]", "result": "inactive"}
    ]},
    {"smiles": "O=C(Nc1ccc([N+](=O)[O-])cc1Cl)c1cc(Cl)ccc1O", "values": [
      {"measurement": "outcome", "setting": "[1]", "result": "inactive"},
      {"measurement": "outcome", "setting": "[2]", "result": "inactive"}
    ]},
    {"smiles": "C=CCOC(Cn1ccnc1)c1ccc(Cl)cc1Cl", "note": "(stereo unspecified)", "values": [
      {"measurement": "outcome", "setting": "[2]", "result": "inactive"},
      {"measurement": "outcome", "setting": "[6]", "result": "inactive"}
    ]},
    {"smiles": "Oc1ccc(C(c2ccc(O)cc2)C(Cl)(Cl)Cl)cc1", "values": [
      {"measurement": "AC50", "setting": "[3]", "result": "6.82 µM (active)"},
      {"measurement": "outcome", "setting": "[7]", "result": "inactive"}
    ]},
    {"smiles": "CCCCC(CC)CN1C(=O)C2C3C=CC(C3)C2C1=O", "note": "(stereo unspecified)", "values": [
      {"measurement": "outcome", "setting": "[1]", "result": "inactive"},
      {"measurement": "outcome", "setting": "[2]", "result": "inactive"},
      {"measurement": "outcome", "setting": "[3]", "result": "inactive"}
    ]},
    {"smiles": "S=C([S-])NCCNC(=S)[S-].[Mn+2]", "values": [
      {"measurement": "outcome", "setting": "[2]", "result": "inactive"}
    ]},
    {"smiles": "CCCCOC(=O)C(C)Oc1ccc(Oc2ccc(C(F)(F)F)cn2)cc1", "note": "(stereo unspecified)", "values": [
      {"measurement": "outcome", "setting": "[1]", "result": "inactive"},
      {"measurement": "outcome", "setting": "[2]", "result": "inactive"}
    ]},
    {"smiles": "CCCCCCC(C)OC(=O)COc1nc(F)c(Cl)c(N)c1Cl", "note": "(stereo unspecified)", "values": [
      {"measurement": "outcome", "setting": "[2]", "result": "inactive"}
    ]},
    {"smiles": "O=C(O)C1(C(=O)Nc2ccc(Cl)cc2Cl)CC1", "values": [
      {"measurement": "outcome", "setting": "[1]", "result": "inactive"},
      {"measurement": "outcome", "setting": "[2]", "result": "inactive"},
      {"measurement": "outcome", "setting": "[8]", "result": "inactive"},
      {"measurement": "outcome", "setting": "[3]", "result": "inactive"}
    ]},
    {"smiles": "C#CCOC(=O)[C@@H](C)Oc1ccc(Oc2ncc(Cl)cc2F)cc1", "values": [
      {"measurement": "outcome", "setting": "[1]", "result": "inactive"},
      {"measurement": "outcome", "setting": "[2]", "result": "inactive"}
    ]},
    {"smiles": "COC(=O)c1ccccc1C(=O)O", "values": [
      {"measurement": "outcome", "setting": "[1]", "result": "inactive"},
      {"measurement": "outcome", "setting": "[2]", "result": "inactive"},
      {"measurement": "outcome", "setting": "[8]", "result": "inactive"}
    ]}
  ]
}
